What is called inhibition is the change of the read-out against control, counted positive when it falls.

The whole screen tested about 310,000 compounds, of which about 1,000 (0.32%) were called active. The rule behind the calls is not given here. Not all results are given here. Results with a measured potency or affinity are listed apart.

In PubChem BioAssay AID1850 (Southern Research Specialized Biocontainment Screening …, 2009) one finds inhibition data, which are given here for 30 compounds.

The nature of this experiment: Inhibition of PhoP regulon, Salmonella typhi GFP reporter cells, confirmation, 4 h (AID 1850).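 Note: 0% = induced wells with vehicle and 100% = uninduced wells.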 The note with it: Salmonella Typhi PhoP-promoter GFP reporter, fluorescence, at 50 µM, active compounds read high.
Take `COc1ccc(C(=O)NCCc2cc3ccc(C)c(C)c3[nH]c2=O)cc1OC`: the inhibition is -4.33% (inactive). Under `O=C1OCC(CO)(CO)N=C1NNc1cc(Cl)ccc1Cl` stands 6.11% (inactive); under `O=C1OCC(CO)(CO)N=C1NNc1ccccc1Cl`, 8.82% (inactive). Under `Cc1cc(C)c(NC(=O)C2CCCN2CCO)c(C)c1` (stereo not given) stands 6.37% (inactive).

In the case of `Cc1cc(C)cc(NC2=NC3(CCCCC3)N=C(N)N2)c1`, the inhibition was 18% (inactive). Then `NC1=NC2(CCCC2)N=C(Nc2ccccc2)N1`, with 0.23% (inactive); and `Cc1cccc(NC2=NC3(CCCCC3)N=C(N)N2)c1C`, with 1.1% (inactive). Then `Cc1ccc(C)c(NC2=NC3(CCCCC3)N=C(N)N2)c1`, with -8.53% (inactive). Turning to `Cc1ccc(NC2=NC3(CCCCC3)N=C(N)N2)c(C)c1`, the inhibition is 8.94% (inactive). With `Cc1ccccc1NC1=NC2(CCCC2)N=C(N)N1`, the inhibition was -0.71% (inactive). On to `COc1ccc(OC)c(NC2=NC3(CCCCC3)N=C(N)N2)c1`, for which the inhibition is -2.55% (inactive). As for `COc1ccc(OC)c(NC2=NC3(CCCC3)N=C(N)N2)c1`, the inhibition is -3.8% (inactive). Regarding `COc1ccc(S(=O)(=O)N2CCCc3ccccc32)cc1[N+](=O)[O-]`, the inhibition is 1.36% (inactive). Then `Clc1ccc(-c2c[n+]3c(n2-c2ccccc2)SCC3)cc1`, with 22.2% (inactive).

Regarding `CCc1cc2cc(C)ccc2nc1SCC(=O)Nc1cc(C)on1`, the inhibition was -6.66% (inactive). For `COc1cccc(CNC(=O)CC(NC(=O)c2ccccc2)c2ccccc2)c1` (stereo not given), the inhibition is -2.43% (inactive). Turning to `O=[N+]([O-])c1cc(NCCO)c(N2CCCCCC2)c2nonc12`, the inhibition was -4.05% (inactive). Regarding `CCCS(=O)(=O)N1CCC(C(=O)NC2CCCC(C)C2C)CC1` (stereo not given), the inhibition is 3.41% (inactive). Turning to `C[C@H](NC(=O)[C@@H]1Cc2ccccc2CN1)C(=O)Nc1ccc2c(c1)OCCO2`, the inhibition is -6.47% (inactive).

For the compound `CCc1cccc2c(C(=O)COC(=O)c3ccccc3)c[nH]c12`, the inhibition was -6.08% (inactive). For `CCc1cccc2c(C(=O)COC(=O)c3ccc(O)cc3)c[nH]c12`, the inhibition was -22.3% (inactive). Then `O=C(c1ccco1)N1CCN(C(=O)C23CC4CC(CC(C4)C2)C3)CC1`, with -6.11% (inactive); and `O=C(O)c1ccc(Nc2nc3ccc(Cl)cc3[nH]2)cc1`, with -11.1% (inactive); and `O=C(O)c1ccc(-c2nnn(Cc3cccc(C(F)(F)F)c3)n2)cc1`, with 16.4% (inactive). Then `CC1CCC(NC(=O)c2ccc(S(C)(=O)=O)cc2)CC1` (stereo not given), with -20% (inactive); and `CCc1ccc(NC(=O)[C@H](C)NC(=O)C2CCN(C(=O)[C@@H](N)C(C)C)CC2)cc1`, with 3.36% (inactive).

`Cc1oc(-c2cccc(Cl)c2)nc1CN1CCC(C(=O)NC2CC2)CC1`: the inhibition is -4.63% (inactive). On to `CCN1CCN(CCNC(=O)C2CCN(Cc3nc(-c4ccc(Cl)cc4)oc3C)CC2)CC1`, for which the inhibition is 6.8% (inactive). `Cc1oc(-c2cccc(Cl)c2)nc1CN1CCC(C(=O)NCC2CCCO2)CC1` (stereo not given): the inhibition is 1.34% (inactive). Under `CCN(CCNC(=O)C1CCN(Cc2nc(-c3ccc(Cl)cc3)oc2C)CC1)c1ccccc1` stands 6.02% (inactive).
